# mHTT CaM bind: disrupts binding of mutant huntingtin to calmodulin | P42858 | AlphaScreen His-mHTT/GST-CaM binding, luminescence | inhibition, % at 15 µM | 190,000 compounds, 3.6% hits;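 note: 0% = both proteins with DMSO and 100% = one protein alone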
# Target sequence (P42858 whole entry, looked up, stated change not applied): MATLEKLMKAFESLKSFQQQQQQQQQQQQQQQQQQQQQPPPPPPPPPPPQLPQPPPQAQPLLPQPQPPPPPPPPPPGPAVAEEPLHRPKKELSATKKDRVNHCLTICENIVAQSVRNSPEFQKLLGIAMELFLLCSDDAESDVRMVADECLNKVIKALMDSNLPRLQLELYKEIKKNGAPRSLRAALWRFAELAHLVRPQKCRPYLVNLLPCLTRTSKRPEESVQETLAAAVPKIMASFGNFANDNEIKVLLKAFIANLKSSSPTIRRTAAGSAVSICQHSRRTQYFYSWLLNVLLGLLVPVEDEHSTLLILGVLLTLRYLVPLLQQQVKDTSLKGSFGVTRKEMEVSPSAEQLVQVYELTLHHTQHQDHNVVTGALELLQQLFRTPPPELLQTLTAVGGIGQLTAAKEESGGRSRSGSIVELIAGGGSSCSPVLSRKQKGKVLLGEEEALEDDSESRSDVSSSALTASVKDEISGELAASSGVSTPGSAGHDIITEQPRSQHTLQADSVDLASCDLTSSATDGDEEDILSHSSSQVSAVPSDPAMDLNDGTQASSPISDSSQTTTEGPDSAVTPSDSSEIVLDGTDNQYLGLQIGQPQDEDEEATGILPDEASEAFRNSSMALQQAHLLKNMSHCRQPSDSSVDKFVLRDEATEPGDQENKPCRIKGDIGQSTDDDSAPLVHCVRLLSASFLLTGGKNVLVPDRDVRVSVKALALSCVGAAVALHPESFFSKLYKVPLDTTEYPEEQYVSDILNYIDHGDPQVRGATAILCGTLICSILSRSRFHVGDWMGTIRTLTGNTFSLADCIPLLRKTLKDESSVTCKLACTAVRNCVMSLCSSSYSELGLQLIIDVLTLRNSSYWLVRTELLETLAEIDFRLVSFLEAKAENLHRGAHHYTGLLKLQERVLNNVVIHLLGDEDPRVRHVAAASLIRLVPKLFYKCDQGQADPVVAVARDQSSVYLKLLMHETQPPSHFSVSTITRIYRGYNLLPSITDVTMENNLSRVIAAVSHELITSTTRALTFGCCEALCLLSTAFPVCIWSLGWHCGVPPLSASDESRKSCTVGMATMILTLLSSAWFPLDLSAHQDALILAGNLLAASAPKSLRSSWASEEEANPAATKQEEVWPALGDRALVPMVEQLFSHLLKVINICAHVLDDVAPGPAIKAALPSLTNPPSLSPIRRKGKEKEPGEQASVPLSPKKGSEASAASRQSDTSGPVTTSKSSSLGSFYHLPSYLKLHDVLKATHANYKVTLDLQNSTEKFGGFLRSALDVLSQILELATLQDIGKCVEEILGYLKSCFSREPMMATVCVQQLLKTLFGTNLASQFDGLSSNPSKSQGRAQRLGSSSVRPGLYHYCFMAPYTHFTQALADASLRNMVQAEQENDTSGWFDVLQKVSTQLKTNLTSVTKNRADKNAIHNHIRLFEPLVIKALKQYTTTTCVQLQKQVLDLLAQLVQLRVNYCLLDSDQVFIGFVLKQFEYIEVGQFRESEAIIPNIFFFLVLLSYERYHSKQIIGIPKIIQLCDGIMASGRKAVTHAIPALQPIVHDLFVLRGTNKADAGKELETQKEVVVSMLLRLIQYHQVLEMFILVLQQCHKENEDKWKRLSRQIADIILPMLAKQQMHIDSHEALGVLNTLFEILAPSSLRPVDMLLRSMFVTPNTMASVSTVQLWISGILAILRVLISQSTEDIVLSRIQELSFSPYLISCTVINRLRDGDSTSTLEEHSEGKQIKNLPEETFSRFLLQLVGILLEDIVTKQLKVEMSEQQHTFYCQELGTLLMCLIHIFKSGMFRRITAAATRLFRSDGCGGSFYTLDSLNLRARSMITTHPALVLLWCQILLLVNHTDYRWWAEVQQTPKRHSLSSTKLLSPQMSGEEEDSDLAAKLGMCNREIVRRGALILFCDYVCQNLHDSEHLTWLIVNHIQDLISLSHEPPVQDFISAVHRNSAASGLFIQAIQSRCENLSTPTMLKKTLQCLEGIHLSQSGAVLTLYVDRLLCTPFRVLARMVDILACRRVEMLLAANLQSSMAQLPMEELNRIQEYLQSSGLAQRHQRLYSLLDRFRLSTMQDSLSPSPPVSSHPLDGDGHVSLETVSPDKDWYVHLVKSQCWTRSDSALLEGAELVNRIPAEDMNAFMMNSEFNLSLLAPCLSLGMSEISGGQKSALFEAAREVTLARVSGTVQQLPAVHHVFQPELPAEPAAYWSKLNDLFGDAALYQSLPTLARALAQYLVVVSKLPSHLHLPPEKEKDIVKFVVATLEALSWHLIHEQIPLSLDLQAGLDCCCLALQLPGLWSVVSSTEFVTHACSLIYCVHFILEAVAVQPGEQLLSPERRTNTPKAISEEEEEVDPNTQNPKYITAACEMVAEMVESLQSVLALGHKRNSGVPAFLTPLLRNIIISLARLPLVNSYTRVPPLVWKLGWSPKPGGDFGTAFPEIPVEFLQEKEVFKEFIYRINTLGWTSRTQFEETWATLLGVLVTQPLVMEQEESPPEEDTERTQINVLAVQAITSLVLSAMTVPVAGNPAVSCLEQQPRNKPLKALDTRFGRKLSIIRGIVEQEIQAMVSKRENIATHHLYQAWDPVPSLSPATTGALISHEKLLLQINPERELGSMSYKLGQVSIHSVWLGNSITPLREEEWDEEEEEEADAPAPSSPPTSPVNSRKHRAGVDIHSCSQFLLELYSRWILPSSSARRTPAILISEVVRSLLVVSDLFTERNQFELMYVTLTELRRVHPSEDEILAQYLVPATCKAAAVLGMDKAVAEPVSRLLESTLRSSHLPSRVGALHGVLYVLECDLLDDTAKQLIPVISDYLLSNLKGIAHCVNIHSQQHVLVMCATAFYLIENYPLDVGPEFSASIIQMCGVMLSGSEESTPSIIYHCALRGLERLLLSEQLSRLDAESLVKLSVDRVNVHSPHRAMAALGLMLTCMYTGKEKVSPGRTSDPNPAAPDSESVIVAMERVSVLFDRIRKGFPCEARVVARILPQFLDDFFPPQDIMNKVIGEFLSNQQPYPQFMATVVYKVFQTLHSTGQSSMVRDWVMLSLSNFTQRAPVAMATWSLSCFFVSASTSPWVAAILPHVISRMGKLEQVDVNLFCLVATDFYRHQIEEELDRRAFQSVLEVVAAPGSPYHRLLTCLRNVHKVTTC
# Pf apPOL inh: Pf-apPOL DNA polymerase inhibition | Recombinant Pf-apPOL, molecular beacon fluorescence, 1.5 h | inhibition, % at 10 µM | 210,000 compounds, 0.25% hits | AID 1794808
# Starred values were filed as active, the others as inactive; . = not tested or not shown; ! = a repeat was not active. Only some compounds are listed: those with a hit (about 3.6% of all), similar ones and a draw of the others. Cut-off read from the data, not from the text of the source: active = inhibition above about 50%; inactive = the rest.
SMILES,mHTT CaM bind,Pf apPOL inh
CN1CCC2(CC1)CN(C(=O)CC1CCCC1)CC2c1nc(C2CC2)n[nH]1 (centres undefined),14,0
CS(=O)(=O)N1CCN(c2ccc([N+](=O)[O-])c(NCCOc3ccc(Cl)cc3)c2)CC1,15,-11
COc1ccc(CN2CCN(C(=O)c3ccc(F)cc3)CC2)cn1,-1,0
CCCc1cc(=O)[nH]c(SCC(=O)Nc2cc(Cl)cc(Cl)c2)n1,.,-3
CCC(=O)N(C)CC(=O)N1N=C(c2ccccc2Cl)CC1c1ccccc1Cl (centres undefined),60*,0
Cc1ccc(NC(=O)N2CCCC(CCC(=O)N3CCC(Cc4ccccc4)CC3)C2)cc1 (centres undefined),54*,-8
Cc1cccc2sc(NC(=O)CCS(=O)(=O)c3ccc(Br)s3)nc12,5,-2
Cc1[nH]c2ccccc2c1C(C[N+](=O)[O-])c1ccco1 (centres undefined),37,-4
O=C(c1ccc(OCC2CCCN(C(=O)C3CCCC3)C2)cc1)N1CCCCC1 (centres undefined),4,96*
COc1cc(-c2nc(-c3cccs3)c(-c3cccs3)[nH]2)ccc1O,97*,0
CCCNC(=O)N1CCC2(CC1)Nc1cc(F)ccc1-n1cccc12,31,3
CC1=NN(C(=O)CCc2ccccc2)C(O)(c2ccc(Br)cc2)C1 (centres undefined),54*,1
COc1cc(C2=N/C(=C\C=C\c3ccccc3)C(=O)O2)cc(OC)c1OC,61*,1
CCOc1cc(/C=C2/C=C(c3ccc(C)cc3)OC2=O)ccc1O,55*,8
COc1ccc(C(=O)N2CCC(COc3ccc(C(=O)NC(C)C)cc3)CC2)cc1F,22,1
COC(=O)c1ccc(Cl)cc1NC(=O)N1CC2CCCN2c2ccccc21 (centres undefined),46,5
CC1(C)OC(=O)C(=Cc2ccc(-c3ccc([N+](=O)[O-])cc3)o2)C(=O)O1,2,-4
CCOc1ccc(/C=C2\N=C(c3ccc([N+](=O)[O-])cc3)OC2=O)cc1,2,1
N#Cc1c(-c2ccccc2)cc(-c2cccs2)nc1Br,-9,-4
Cc1ccccc1-c1onc(C)c1C(=O)NCc1cccc(Cl)c1,-18,-2
CC(=O)Nc1ccc(S(=O)(=O)Nc2ccc(C)cc2Br)cc1,-2,-7
Cc1ccc(C2CC(c3ccccc3F)=NN2C(=O)CN2CCOCC2)c(C)c1 (centres undefined),83*,1
Cc1ccc(C(=O)NN(C)C)o1,-3,.
Cc1ccc(C)c(S(=O)(=O)N=C2C=C(Br)C(=O)c3ccccc32)c1,46,-7
CC(C)CC(C(=O)Nc1cccc(O)c1)N1C(=O)c2ccccc2C1=O (centres undefined),10,-8
SMILES,mHTT CaM bind,Pf apPOL inh
COc1ccc(-n2c(NN)nc3sc4c(c3c2=O)CCCC4)cc1,61*,-5
Cc1ccc(C2=N/C(=C\c3cccc(Cl)c3)C(=O)O2)cc1C,3,-4
O=C(O)CSCC(=O)c1ccc(NS(=O)(=O)c2ccccc2)cc1,-2,-7
OCCOCCNc1ncnc2c1c(-c1ccccc1)cn2-c1cccc(Cl)c1,54*,-13
Cc1cc(Br)ccc1NC(=O)CCn1c(=O)oc2ccccc21,-9,-5
O=C(NCCN1CCCC1)c1ccc2ncnc(N3CCCC3)c2c1,-4,-4
CC(C)n1cc2cc(C(=O)N3CCN(C4CCCCC4)CC3)sc2c1,30,-3
O=C1CCC(=O)N1c1ccccc1[N+](=O)[O-],5,-3
CC(C)(C)c1cc(CCC(=O)NNC(=S)NC(=O)c2ccccc2)cc(C(C)(C)C)c1O,58*,-271
O=[N+]([O-])c1ccccc1OCC(O)CN1CCN(c2cccc(Cl)c2)CC1 (centres undefined),23,-13
O=C1CCCC2=C1C(c1ccccc1)n1nc(SCc3ccccc3Cl)nc1N2 (centres undefined),-2,-2
Cc1cccc(COC[C@H](CC(C)C)N2CCN(C(=O)c3ccc(C(C)(C)C)cc3)CCC2=O)c1,-15,-4
CCOc1ccc(C(O)=C2C(=O)C(=O)N(c3nnc(C)s3)C2c2ccc([N+](=O)[O-])cc2)cc1 (centres undefined),17,7
COc1cccc(CC(=O)N2CCc3c(c(C(=O)NCc4cccc(C)c4)nn3C)C2)c1,54*,-4
COC(=O)c1cnc2nc(C)ccc2c1Nc1ccc(Cl)cc1F,38,-3
COc1ccc(-c2nnc(NC(=O)CCCS(=O)(=O)Cc3ccccc3)o2)c(OC)c1,8,1
Cc1cc(C)n(-c2ccc(Nc3ccc(NC(=O)Nc4ccccc4)cc3)nn2)n1,6,-11
CC(C)(C)c1ccccc1OCC(O)CN1CCN(c2ccccc2)CC1 (centres undefined),99*,-1
COc1cc(C(C)=O)ccc1OCC(=O)NCCn1cnc(-c2ccc(F)cc2)cc1=O,-9,-5
COc1ccc(OC)c(C2CC(c3ccc(Br)cc3)Nc3ncnn32)c1 (centres undefined),61*,-2
COC(=O)C(Cc1csc2ccc(Cl)cc12)NC(=O)c1cccs1 (centres undefined),.,2
Cc1ccc(-c2nc(-c3ccc4c(c3)oc(=O)n4C)no2)cc1,2,-2
COc1ccc(NC(=O)c2cc(OC)c(OC)c(OC)c2)c([N+](=O)[O-])c1,-4,1
CC(=O)N1CCC(c2cnn(-c3cccc(C)c3)c2)CC1,100*,1
CCN(CC)c1ccc(Nc2nc(-c3ccccc3)cs2)cc1,80*,3
SMILES,mHTT CaM bind,Pf apPOL inh
Oc1ccccc1C1CC(c2ccc3c(c2)OCO3)=NC(c2cccc(F)c2)N1 (centres undefined),4,-3
CC(C)C1C(=O)N(Cc2cn(CC3CCCCC3)nn2)CCS(=O)(=O)N1Cc1ccc(-c2ccc(F)cc2)cc1 (centres undefined),22,-5
CC(C)(C)c1nnc(NCc2ccccc2)[nH]c1=O,-2,3
Cc1ccccc1NC(=O)c1ccc(-c2ccsc2)nc1,2,59*
Cc1ccc(CNC(=O)N2CCC3(CC2)Nc2cc(F)ccc2-n2cccc23)cc1,66*,-2
O=C(NCc1ccccc1)c1ccc2c(c1)NC(=O)C1CCCN21 (centres undefined),15,-5
CCOC(=O)N1CCC(NC(=O)Nc2ccc(C)c(Cl)c2)CC1,.,7
O=C(NC1CCCC1)C1c2ccccc2C(=O)N1Cc1ccccc1Cl (centres undefined),53*,1
O=C(NCc1cccnc1)c1ccc(N2CCN(c3ccccn3)CC2)c([N+](=O)[O-])c1,30,-5
COCCNC(=O)CN1C(=O)/C(=C/c2ccc(Cl)cc2)Sc2ccccc21,11,-5
Cc1ccc(-n2c(SCC(=O)Nc3cccc(C)c3C)nc3c(c2=O)SCC3)cc1,-5,-11
Cc1ccc(C(=O)N2CCc3c(c(C(=O)NCc4ccccc4)nn3C)C2)cc1,75*,-2
CCOc1cncc(C(=O)Nc2ccccc2OCC)c1,-12,-2
O=C(Cc1cccc(F)c1)N1CCCC(c2ccnc(Nc3cccc(F)c3)n2)C1 (centres undefined),73*,-2

# High-throughput results: PubChem, University of Kansas High Throughput Screening Laboratory
